BJeLR lethal: MLPCN primary cell-based screen for lethality selective to Ras in HRASV12 cells. BJeLR (HRASV12) viability, CellTiter-Glo ATP luminescence, 48 h. inhibition, % (concentration not given with the values). hit rate 0.17% among 300,000; in the data active = inhibition above about 50%
3CLpro inhibitor: SARS-CoV 3CLpro protease inhibitors, primary screen, biochemical, quenched FRET. hit rate 0.14% among 290,000. Replicase polyprotein 1ab (Severe acute respiratory syndrome coronavirus), P0C6X7. recombinant SARS-CoV 3CLpro, quenched FRET peptide cleavage. AID 1706, 2009. inhibition, % at 6 µM; in the data active = inhibition above about 12%
PriA SSB inh: inhibitors of Klebsiella pneumoniae PriA binding to SSB C-terminal tail, primary screen, biochemical, AlphaScreen | PriA–SSB C-terminal tail interaction (Klebsiella pneumoniae) | AlphaScreen SSBct-PriA binding, biotinylated peptide | inhibition, % at 33 µM | hit rate 0.6% among 430,000; in the data active = inhibition mostly above about 37%, no sharp cut-off; inactive = mostly below about 20%
Numbers stand for hits; - = inactive; . = not tested or not shown; ! = not active in a repeat. Most compounds without a hit are left out; they make up all but 0.78% or so of the library.

SMILES | BJeLR lethal | 3CLpro inhibitor | PriA SSB inh
O=C(NCc1cccs1)NCc1nnnn1-c1cccc(F)c1 | . | . | -
COc1cccc2cc(C(=O)NCc3cccnc3-c3cccs3)oc12 | . | . | -
COC(=O)c1sc2ccccc2c1NC(=O)CCCS(=O)(=O)Cc1ccccc1 | . | . | -
COc1ccc(N=C2S/C(=C\c3cc(C)n(C)c3C)C(=O)N2C)cc1 | - | - | 38.8
O=C(CCl)N(c1ccc(Cl)cc1)c1c[nH]c2ccccc12 | - | - | -
CCOC(=O)N=Nc1c2ccccc2c2nc3no[nH]c3nc12 | 53.8 | - | -
COc1ccc(-[n+]2c(C)cc(/C=C3\Sc4ccccc4N3C)cc2C)cc1 | - | - | .
CN1CCCc2cc(C(CNS(=O)(=O)c3ccccc3Cl)N(C)C)ccc21 (stereo unspecified) | . | . | -
CCOc1ccc(S(=O)(=O)NCCc2ccc3c(c2)CCCN3C)cc1 | . | . | -
Cc1ccc(N2C(=O)c3ccccc3C2Nc2ccccc2F)nc1 (stereo unspecified) | - | - | -
c1ccc(-c2nnc(SCc3nc4ccccc4[nH]3)n2Cc2ccco2)nc1 | - | - | 88.0
Cc1cc(C(=O)Nc2cc(C)nn2-c2ccccc2)n(C)n1 | . | . | -
COc1cc(NC(=S)NCCc2c[nH]c3ccccc23)c(OC)cc1Cl | - | - | -
Cc1n[nH]c(=O)nc1NN=Cc1ccc(O)c([N+](=O)[O-])c1 | . | . | -
O=C(O)/C=C/c1ccc([N+](=O)[O-])o1 | - | - | -
COCCNC(=O)NCc1cc(-c2ccccn2)n(C)n1 | . | . | -
CS(=O)(=O)Nc1cccc(C2=NN(C(=O)c3ccco3)C(c3ccccc3F)C2)c1 (stereo unspecified) | . | . | 58
CCC(=O)OCC(=O)Nc1ccc(OC)cc1[N+](=O)[O-] | - | - | -
O=S(=O)(NC[C@H](O)c1ccc2c(c1)CCO2)c1ccc(C(F)(F)F)cc1 | . | . | -
O=C(Nc1ccc(-c2csc(NC(=O)c3ccc(Br)s3)n2)cc1)c1ccc(Br)s1 | . | . | -
CCc1ccc(CSc2nccn2-c2ccccc2)cc1 | - | - | 63.0
Cc1ccc2[nH]cc(C(=O)CCl)c2c1 | 53.9 | - | -
Oc1ccc(CN2CCC(Cc3ccccc3)CC2)c2cccnc12 | - | - | 62
CC(C)(C)c1ccc(-n2nc(C(N)=O)c(O)cc2=O)cc1 | - | - | -
O=c1/c(=C/c2cn(-c3ccccc3)nc2-c2ccc(F)cc2)sc2nc3ccccc3n12 | . | - | .
SMILES | BJeLR lethal | 3CLpro inhibitor | PriA SSB inh
O=C(NC[C@]1(O)CCc2ccccc2C1)c1ccc(S(=O)(=O)N2CCCCC2)cc1 | . | . | -
O=C(O)c1ccc(COc2ccc([N+](=O)[O-])cc2)o1 | - | - | -
CC[n+]1c(/C=C(\C)SC)sc2ccccc21 | - | - | -
CCN1CCc2c(sc(NC(=O)c3cc4ccccc4cc3OC)c2C(N)=O)C1 | 60 | - | -
c1ccc(CCSc2nccn2-c2ccccc2)cc1 | - | - | 61.7
COc1cc(C(=O)/C=C/c2cccnc2)c([N+](=O)[O-])cc1OC | 55.5 | . | -
O=Cc1[nH]c2ccccc2c1N(C(=O)CCl)c1ccc([N+](=O)[O-])cc1 | 111.2 | - | -
Cc1ccnc(SCC(=O)c2ccc([N+](=O)[O-])cc2)n1 | - | - | -
CSc1ccc([C@@H](O)CNS(C)(=O)=O)cc1 | . | . | -
COc1ccc(O)c(C=NNC(=S)Nc2cccc(S(=O)(=O)N(C)C)c2)c1 | . | . | -
Cc1ccc2c(c1)c1c(n2CC(O)CNC2CCCCC2)CCCC1 (stereo unspecified) | - | - | -
Cc1cc(Br)ccc1NC(=O)CSc1cccc2cccnc12 | . | . | 82.4
O=C(NC1CCCCC1)C(c1cccnc1)N(C(=O)CCl)c1ccc(F)cc1 (stereo unspecified) | - | - | -
CCOc1ccc(-n2ccnc(SCC(=O)c3cccc(Cl)c3)c2=O)cc1 | . | . | -
Oc1ccc(CN2CCN(c3ccccc3)CC2)c2cccnc12 | - | - | -
O=C(Cn1cnc2ccccc21)N1CCCCC(c2ccc(F)cc2)C1 (stereo unspecified) | . | . | -
CN1CCN(c2oc(-c3ccccc3)nc2S(=O)(=O)c2ccc(Br)cc2)CC1 | - | - | 39.1
CCC(=O)N(C1=C(NC)C(=O)c2ccccc2C1=O)C(C)C | - | - | -
CCOc1ccc(NC(=S)Nc2ccc3nccnc3c2)cc1 | . | . | -
O=[N+]([O-])c1cc([N+](=O)[O-])c2cccnc2c1Cl | . | . | 81.0
Cc1ccc(C)c(S(=O)(=O)c2nnn3c2nc(Nc2ccc(C(C)C)cc2)c2sccc23)c1 | . | . | -
O=S(=O)(c1ccc(-c2csc(N/N=C\c3cccs3)n2)cc1)N1CCCC1 | . | . | -
CN(C)CCCN(C(=O)/C=C/c1ccccc1)c1nc2ccc(Cl)cc2s1 | . | . | -
O=C(CCSc1ccccc1)N(CCc1cccs1)Cc1ccco1 | . | . | -
CC(C)C(=O)Nc1ccc(C(=O)NCCNC(=O)c2ccc(Cl)cc2Cl)cc1 | . | . | -
SMILES | BJeLR lethal | 3CLpro inhibitor | PriA SSB inh
O=[N+]([O-])c1cccc(NN=Cc2ccc(N3CCOCC3)cc2)c1 | . | . | 52
COc1cc(C(=O)N=Nc2c(O)n(C)c3ccccc23)cc(OC)c1OC | . | . | -
CC(C)N1CCc2c(sc(NC(=O)c3ccc4ccccc4c3)c2C(N)=O)C1 | - | - | -
Cc1ccc2sc(N(CCCN(C)C)C(=O)c3ccc(S(=O)(=O)N(C)C4CCCCC4)cc3)nc2c1C | - | . | 40!
Clc1ccc(OCc2cn3cccnc3n2)c2ncccc12 | - | - | -
CC(C)Nc1nc(-c2ccccn2)nnc1-c1ccccc1 | . | . | 154.5
NC(=O)CSc1nnc(-c2ccccn2)n1Cc1ccco1 | - | - | -
COc1ccc(/C=C2\CC/C(=C\c3ccc(OC)c(OC)c3)C2=O)cc1OC | - | - | -
O=C(NCc1ccc2c(c1)OCO2)C(=O)NC[C@H](O)C1CCCCC1 | . | . | -
CC(C)C(=O)N1CCN(c2ccc([N+](=O)[O-])c(NC(C)c3ccccc3)c2)CC1 (stereo unspecified) | - | - | 48.5
CC(=O)c1cccc(NC(=O)CSc2cccc3cccnc23)c1 | . | . | 116.0
O=S(=O)(NCC1CCN(S(=O)(=O)c2cccnc2)CC1)c1ccc2c(c1)CCO2 | . | . | -
CC(=O)NCCc1ccc2c(c1)CCCN2C | . | . | -
Cc1ccc2c(c1)c(-c1ccccc1)c(-c1ccccc1)n2CC(O)CNC1CCCC1 (stereo unspecified) | . | . | 61
COc1ccc(S(=O)(=O)NCc2ccco2)cc1C(=O)N1CCCCC1 | - | - | -
Cc1ccc(SCCC(=O)Nc2ccc3sccc3c2)cc1 | . | . | -
O=C(CSc1nccn1-c1ccccc1)NCc1ccc(F)cc1 | - | - | -
CCOC(=O)N1CCN(Cc2ccc(O)c3ncccc23)CC1 | - | - | 88
COc1ccc(-c2ccc(=O)n(CCCNC(=O)c3ccc(F)cc3)n2)cc1 | . | . | -
CCOc1ccc(NC(=O)Nc2nccn(-c3cccc(Cl)c3)c2=O)cc1 | . | . | -
CCOc1ccc(S(=O)(=O)Nc2cc(Cl)c(O)c3ccccc23)cc1 | . | . | -
CCOC(=O)N1CCN(C(=O)CSc2cc(C)nc3c(-c4ccccc4OC)c(C)nn23)CC1 | - | - | -
CC1(C)Oc2ccc3ccc(=O)oc3c2C(=CNc2cccc(O)c2)C1=O | . | . | -
O=[N+]([O-])c1ccc(Nc2ccccc2Cl)c2nonc12 | . | . | 59
CS(=O)(=O)Nc1ccc(C2=NN(C(=O)c3ccco3)C(c3ccccc3F)C2)cc1 (stereo unspecified) | - | - | -
COc1ccc(NC(=O)C(c2cc3c(cc2[N+](=O)[O-])OCO3)N2CCN(C=O)CC2)cc1 (stereo unspecified) | - | - | -
O=C(CCl)N(CCCNC(=O)C(F)(F)F)c1ccc([N+](=O)[O-])cc1 | 116 | - | -
